In PubChem BioAssay (NCI):
About 83,000 compounds went through this panel and 20% of them were active in at least one assay; those are over-represented in the sample as a whole.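 The test compound was applied at a single concentration to cells in 96-well plates for 48 hours, and percent growth was recorded.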 The source made the active and inactive calls. How the source made its calls: active means growth percent below 10; inactive means the rest.

Tests used:
Test in all cases: NCI-60 one-dose screen, 48 h (100 = growth as untreated, 0 = no growth, -100 = all killed)
Settings in all cases: 10 µM unless noted
NCI-H23 lung = system: NCI-H23 lung
NCI-H226 lung = system: NCI-H226 lung
NCI-H322M lung = system: NCI-H322M lung
HOP-62 NSCLC = system: HOP-62 NSCLC
NCI-H460 lung = system: NCI-H460 lung
HOP-92 NSCLC = system: HOP-92 NSCLC
NCI-H522 lung = system: NCI-H522 lung
A549/ATCC NSCLC = system: A549/ATCC NSCLC
786-0 renal = system: 786-0 renal
COLO 205 colon = system: COLO 205 colon

Measured: growth

Cn1cc(-c2csc(-c3c[nH]c4ccc(F)cc34)n2)c2ccnc(Cl)c21
inactive: NCI-H23 lung 64.2% | NCI-H226 lung 62.1% | NCI-H322M lung 80.6% | HOP-62 NSCLC 98.2% | NCI-H460 lung 36.7% | HOP-92 NSCLC 71.5% | NCI-H522 lung 79.4% | A549/ATCC NSCLC 64.3% | 786-0 renal 57.6% | COLO 205 colon 52.2%

Cn1cc(-c2nn3cc(-c4cccs4)nc3s2)c2cc(F)ccc21
active: NCI-H460 lung 8.02% | NCI-H522 lung 5.4%
inactive: NCI-H23 lung 58% | NCI-H226 lung 67% | NCI-H322M lung 50.1% | HOP-62 NSCLC 28.4% | HOP-92 NSCLC 39.6% | A549/ATCC NSCLC 37.7% | 786-0 renal 49.2% | COLO 205 colon 22%

O=S(=O)(NCCNc1nccc(-c2c(-c3ccc(F)c(O)c3)nc3sccn23)n1)c1ccc(F)cc1
inactive: NCI-H23 lung 36.6% | NCI-H226 lung 83.6% | NCI-H322M lung 47.6% | HOP-62 NSCLC 48.3% | NCI-H460 lung 21.9% | HOP-92 NSCLC 33.6% | NCI-H522 lung 28.5% | A549/ATCC NSCLC 26.9% | 786-0 renal 38.1% | COLO 205 colon 26.2%

CC(C)(C)n1cc(-c2ccnc(NCCCNS(=O)(=O)c3cccc4ccccc34)c2)c(-c2cccc(F)c2)n1
inactive: NCI-H23 lung 68.3% | NCI-H226 lung 85.6% | NCI-H322M lung 92.9% | HOP-62 NSCLC 92.2% | NCI-H460 lung 73.3% | HOP-92 NSCLC 46.8% | NCI-H522 lung 80.5% | A549/ATCC NSCLC 73.4% | 786-0 renal 71.2% | COLO 205 colon 68.8%

CCCC(CC)(C(=O)Nc1ccc2nc(C)cc(N)c2c1)C(=O)Nc1ccc2nc(C)cc(N)c2c1
inactive: NCI-H23 lung 94.1% | NCI-H226 lung 97.8% | NCI-H322M lung 108% | HOP-62 NSCLC 107% | NCI-H460 lung 106% | HOP-92 NSCLC 117% | NCI-H522 lung 92% | A549/ATCC NSCLC 98.3% | 786-0 renal 103% | COLO 205 colon 114%

O=C(Oc1ccc(CCl)cc1)c1ccccc1
active: NCI-H23 lung -72.6% | NCI-H226 lung -97.8% | NCI-H322M lung -91.4% | HOP-62 NSCLC -79.2% | NCI-H460 lung -47.5% | HOP-92 NSCLC -89.7% | NCI-H522 lung -65.7% | A549/ATCC NSCLC -68.7% | 786-0 renal -92.5% | COLO 205 colon -72.9%

Cc1ccc(C(=O)Nc2cccc(C#Cc3cccc4[nH]nc(N)c34)c2)cc1C(F)(F)F
inactive: NCI-H23 lung 51.8% | NCI-H226 lung 55.8% | NCI-H322M lung 79.2% | HOP-62 NSCLC 58.7% | NCI-H460 lung 75.6% | HOP-92 NSCLC 63.8% | NCI-H522 lung 60.2% | A549/ATCC NSCLC 67.5% | 786-0 renal 62.6% | COLO 205 colon 40.2%

Cc1nnc(-c2ccc3c(c2)nc(/C=C/c2ccccc2)n3C2CCCCC2)o1
inactive: NCI-H23 lung 88.3% | NCI-H226 lung 104% | NCI-H322M lung 85.9% | HOP-62 NSCLC 83% | NCI-H460 lung 82.4% | HOP-92 NSCLC 79.7% | NCI-H522 lung 68.6% | A549/ATCC NSCLC 52.5% | 786-0 renal 92.2% | COLO 205 colon 79.7%

CCOC(=O)c1c(C)c2c(n1Cc1ccccc1)CSCC2=O
active: NCI-H23 lung 4.82% [100 µM] | NCI-H226 lung -5.37% [100 µM] | HOP-62 NSCLC -25.9% [100 µM] | NCI-H460 lung -21.1% [100 µM] | HOP-92 NSCLC -19.4% [100 µM] | 786-0 renal -11.2% [100 µM] | COLO 205 colon -53.3% [100 µM]
inactive: NCI-H322M lung 36.4% [100 µM] | NCI-H522 lung 16.5% [100 µM] | A549/ATCC NSCLC 20.2% [100 µM]

Oc1c(CN2CCOCC2)cc(COCc2ccccc2)c2cccnc12
active: NCI-H522 lung 4.41%
inactive: NCI-H23 lung 39.1% | NCI-H226 lung 43.4% | NCI-H322M lung 14.7% | HOP-62 NSCLC 10.7% | NCI-H460 lung 16.1% | HOP-92 NSCLC 62.4% | A549/ATCC NSCLC 26.5% | 786-0 renal 32.6% | COLO 205 colon 62.8%

Cc1ccnc(Nc2ccc([N+](=O)[O-])c(NCCN3CCOCC3)n2)c1
active: NCI-H460 lung 6.8% | COLO 205 colon -45.4%
inactive: NCI-H23 lung 42% | NCI-H226 lung 24.5% | NCI-H322M lung 50.2% | HOP-62 NSCLC 40.8% | HOP-92 NSCLC 138% | NCI-H522 lung 20.9% | A549/ATCC NSCLC 19.6% | 786-0 renal 24.8%

COc1ccc(C(=O)/C=C/c2ccc(Cl)cc2)cc1S(=O)(=O)Nc1c(N)nc(SC)[nH]c1=O
inactive: NCI-H23 lung 84.1% | NCI-H226 lung 83.2% | NCI-H322M lung 27.7% | HOP-62 NSCLC 32.6% | NCI-H460 lung 84% | HOP-92 NSCLC 73.7% | NCI-H522 lung 59.7% | A549/ATCC NSCLC 31.4% | 786-0 renal 31% | COLO 205 colon 49.8%

C=CC(=O)Nc1ccc(Nc2nccc(-c3ccc(N4CCCC4)c(C#N)c3)n2)cc1
active: NCI-H460 lung 0.189% | 786-0 renal -67.4% | COLO 205 colon 7.29%
inactive: NCI-H23 lung 62.1% | NCI-H226 lung 52.7% | NCI-H322M lung 41.2% | HOP-62 NSCLC 19.2% | HOP-92 NSCLC 60.9% | NCI-H522 lung 12.4% | A549/ATCC NSCLC 14.7%

COc1cccc(NCc2nnc(Nc3ccc(Cl)cc3)c3ccccc23)c1
active: NCI-H23 lung 2.05% | NCI-H226 lung -22.9% | NCI-H322M lung 3.32% | HOP-62 NSCLC -17.1% | NCI-H460 lung 0.101% | HOP-92 NSCLC -32.8% | NCI-H522 lung -43.8% | A549/ATCC NSCLC 2.56% | 786-0 renal -5.76% | COLO 205 colon -22.2%

C=C(C)[C@@H]1CC[C@]2(C(N)=O)CC[C@]3(C)[C@H](CC[C@@H]4[C@@]5(C)CC[C@H](OCCC#N)C(C)(C)[C@@H]5CC[C@]43C)[C@@H]12
inactive: NCI-H23 lung 91.3% | NCI-H226 lung 84.1% | NCI-H322M lung 73.3% | HOP-62 NSCLC 95% | NCI-H460 lung 79% | HOP-92 NSCLC 78.1% | NCI-H522 lung 77.5% | A549/ATCC NSCLC 74.6% | 786-0 renal 94.8% | COLO 205 colon 86.1%

CCN(CC)CCCN1C(=O)c2c(c(C)c3c(oc4ccc(O)cc43)c2C)C1=O
active: NCI-H226 lung -44.7% | NCI-H460 lung -25.9% | A549/ATCC NSCLC -76.8% | 786-0 renal -72.6%
inactive: NCI-H23 lung 92.7% | NCI-H322M lung 81.3% | HOP-62 NSCLC 89.9% | HOP-92 NSCLC 69.3% | NCI-H522 lung 80% | COLO 205 colon 64%

CN(C)CCCC1(c2ccc(F)cc2)OCc2cc(-c3cc4ccccc4s3)ccc21 (stereo not given)
active: HOP-62 NSCLC -65.8% | NCI-H460 lung -78.1% | NCI-H522 lung -9.87% | A549/ATCC NSCLC -67.1% | COLO 205 colon -65.6%
inactive: NCI-H23 lung 76.8% | NCI-H226 lung 67.9% | NCI-H322M lung 56.8% | HOP-92 NSCLC 26.8% | 786-0 renal 57.8%

Cc1ccc(C)c2c(C)c(C(=O)Nc3cccc(-n4cccn4)c3)oc12
inactive: NCI-H23 lung 73.1% [50 µM] | NCI-H226 lung 62.1% [50 µM] | NCI-H322M lung 86.5% [50 µM] | HOP-62 NSCLC 99.4% [50 µM] | NCI-H460 lung 56.4% [50 µM] | HOP-92 NSCLC 90.8% [50 µM] | NCI-H522 lung 32% [50 µM] | A549/ATCC NSCLC 58.4% [50 µM] | 786-0 renal 82.2% [50 µM] | COLO 205 colon 62.8% [50 µM]

COc1ccc(C(=O)Cn2c(C(=O)c3ccc(OC)cc3)nc3ccccc32)cc1
inactive: NCI-H23 lung 50.5% | NCI-H226 lung 37.4% | NCI-H322M lung 76.6% | HOP-62 NSCLC 37.8% | NCI-H460 lung 10.5% | HOP-92 NSCLC 45.2% | A549/ATCC NSCLC 41.3% | 786-0 renal 36.3% | COLO 205 colon 38.8%
active: NCI-H522 lung -27.7%

CN1CCN(CC(=O)Nc2ccc3ncnc(Nc4ccc(Oc5cccc(C(F)(F)F)c5)c(Cl)c4)c3c2)CC1
active: NCI-H460 lung -69.4% | 786-0 renal -75.8% | COLO 205 colon -39.5%
inactive: NCI-H23 lung 53.1% | NCI-H226 lung 81.5% | NCI-H322M lung 26.5% | HOP-62 NSCLC 54.1% | HOP-92 NSCLC 39.7% | NCI-H522 lung 18% | A549/ATCC NSCLC 10.2%

CC(C)(C)n1cc(-c2ccnc(NCCCNS(=O)(=O)c3ccc(C(F)(F)F)cc3)c2)c(-c2cccc(F)c2)n1
inactive: NCI-H23 lung 82% | NCI-H226 lung 91.1% | NCI-H322M lung 103% | HOP-62 NSCLC 92.7% | NCI-H460 lung 76.7% | HOP-92 NSCLC 90.1% | NCI-H522 lung 73.7% | A549/ATCC NSCLC 64.1% | 786-0 renal 88.3% | COLO 205 colon 76.9%

Nc1nc(N)c2c(n1)NC(c1ccc(Cl)cc1)C1CCc3ccccc3C1=N2 (stereo not given)
inactive: NCI-H23 lung 47.2% | NCI-H226 lung 60.2% | NCI-H322M lung 71.7% | HOP-62 NSCLC 84.2% | NCI-H460 lung 22.7% | HOP-92 NSCLC 94.3% | NCI-H522 lung 76.7% | A549/ATCC NSCLC 64% | 786-0 renal 64.4% | COLO 205 colon 51.6%

N#CSc1c[nH]c2cccc(/C=C/C(=O)/C=C(O)/C=C/c3cccc4[nH]cc(SC#N)c34)c12
active: NCI-H23 lung -36.8% | NCI-H226 lung -73.1% | NCI-H322M lung -47.5% | HOP-62 NSCLC -32.6% | NCI-H460 lung -22.9% | HOP-92 NSCLC -72% | NCI-H522 lung -68.2% | A549/ATCC NSCLC -69.7% | 786-0 renal -60.3% | COLO 205 colon -77.7%

COC(=O)N1CC(Oc2ccccn2)C2CC1c1ccccc1O2 (stereo not given)
inactive: NCI-H23 lung 94% | NCI-H226 lung 104% | NCI-H322M lung 119% | HOP-62 NSCLC 100% | NCI-H460 lung 100% | HOP-92 NSCLC 90.3% | NCI-H522 lung 97.6% | A549/ATCC NSCLC 98.6% | 786-0 renal 104% | COLO 205 colon 102%

C=C1C(=O)O[C@H]2[C@H]1CC/C(Cn1cc(CCC)nn1)=C\CC[C@@]1(C)O[C@@H]21
inactive: NCI-H23 lung 41.1% | NCI-H322M lung 90.2% | HOP-62 NSCLC 73.9% | NCI-H460 lung 61.4% | A549/ATCC NSCLC 68.2%
active: NCI-H226 lung -37.4% | HOP-92 NSCLC -11.2% | NCI-H522 lung -70.7% | 786-0 renal 3.66% | COLO 205 colon -72.1%
